CHT allo act – CHT positive allosteric modulators, primary screen, cell-based, membrane potential dye, choline EC20; 310,000 tested, 0.49% active; B-score at 10 µM; CHT-expressing cells; active compounds read high; LV-AA mutant CHT in HEK293 cells; High affinity choline transporter 1 (Homo sapiens), Q9GZV3;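 active = initial fluorescence not abnormally high and integrated response B-score, plate-corrected, over 3 SD above library mean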
ANO1 activ – TMEM16A chloride channel activators or potentiators, primary screen, cell-based, HTS; HEK293 TMEM16A/YFP-H148Q/I152L, iodide quench fluorescence; active compounds read low; B-score at 10 µM; 340,000 tested, 0.3% active;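 active = fluorescence-ratio B-score plate-corrected deviation score at least 3 library SD below zero, with starting fluorescence score within 5 deviations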;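 note: channel opened by trigger with iodide after compound preincubation; score built on the fluorescence ratio of max minus min over baseline; more negative score means more quench and so TMEM16A activation or potentiation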
ANO1 block – TMEM16A chloride channel inhibitors, primary screen, cell-based, HTS | HEK293 TMEM16A/YFP iodide influx fluorescence, ionomycin | normalized B-score (activity score, 25-100; higher = stronger inhibition) at 10 µM | 310,000 tested, 1.2% active;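 active = ratio plate-corrected score three or more library SD toward inhibition, starting fluorescence score within five deviations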;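 note: score derived from kinetic fluorescence span divided by baseline fluorescence per well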
CHT inh – inhibitors of human choline transporter CHT. AID 488975, 2010. 310,000 tested, 0.86% active. B-score at 10 µM. High affinity choline transporter 1 (Homo sapiens), Q9GZV3. CHT-expressing cells, membrane potential dye, choline response; active compounds read low;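 active = B-score over 3 SD under the library average, and starting fluorescence ratio not unusually high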;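 note: choline stimulus applied at its EC90 after an EC20 pre-addition; B-score computed on integrated fluorescence ratio after choline addition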
CHT block conf – CHT inhibitors, confirmation, cell-based, membrane potential dye, duplicate | shares compounds with CHT inh | CHT-expressing cells, choline membrane potential dye; LV-to-AA substituted CHT, HEK293 cells | CHT activity remaining % of control (active compounds read low), % at 10 µM | 2,400 tested, 70% active;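 active = choline transporter activity left, mean of duplicates at 10 µM, below buffer-only control mean minus 3 SD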;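 note: depolarization triggered by choline at its EC90 following an EC20 pre-addition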
HEK293 CHT ctr – membrane potential effects in parental HEK293, counter-screen for CHT inhibitor project, cell-based, membrane potential dye; shares compounds with CHT inh; choline response; active = decrease or increase beyond buffer ±3SD; membrane potential ratio readout (active if shifted either direction beyond buffer ±3SD; no single direction) at 10 µM; 2,400 tested, 4% active;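 note: parental cells lack the transporter so any hit is non-specific; ratio is peak minus trough fluorescence over baseline after EC90 choline challenge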
Of the large screens only hits and unclear results are named; the others gave an inactive call (follow-up assays come after a bar, where shown). In the library only some 2.3% were active in any assay of this set; here they are far more common.

CCOC(=O)N1CCN(C(=O)c2ccc3nc(SCc4ccc(F)cc4)n(C)c3c2)CC1	CHT inh -4.9 | CHT block conf inactive | HEK293 CHT ctr inactive
O=C(NCCCN1CCOCC1)c1ccccc1	none
CN(NS(=O)(=O)c1ccc(Br)cc1)c1nc(C(F)(F)F)nc2ccccc12	ANO1 block 25, CHT inh -5.61 | CHT block conf inactive | HEK293 CHT ctr inactive
NC(=O)CC(NC(=O)c1ccc(Br)cc1)c1ccc(N2CCCCCCC2)c([N+](=O)[O-])c1 (centres undefined)	CHT inh -5.3 | CHT block conf 65% | HEK293 CHT ctr inactive
COc1ccc(C2CC(=O)Oc3cc(O)cc(O)c32)cc1 (centres undefined)	none
Cc1cc(NC(=O)COc2ccccc2C)ccc1NC(=O)c1ccco1	none
Cc1cc(C)c(C(=O)Nc2ccc(S(=O)(=O)Nc3ccccn3)cc2)c(C)c1	CHT inh -13.8 | CHT block conf 5.0% | HEK293 CHT ctr inactive
CCOCCCN(C)C1CCN(C(=O)c2oc3ccccc3c2NC(=O)c2ccc(F)cc2)CC1	CHT inh -9.02 | CHT block conf 20.6% | HEK293 CHT ctr inactive
O=C(NC(=O)c1cccc(F)c1)Nc1nc(-c2ccc(F)cc2)cc(C(F)(F)F)n1	none
Cc1cc(=O)oc2cc(O)cc(O)c12	none (no result: CHT allo act, ANO1 block, CHT inh)
COc1ccccc1N=NC1=C(O)CC(C)(C)CC1=O	CHT inh -5.51 | CHT block conf inactive | HEK293 CHT ctr inactive
Cc1ccc(C)c(S(=O)(=O)N2CCN(C(=O)C3CCN(c4ncnc5sc(C)c(C)c45)CC3)CC2)c1	none
COc1cccc(CN2CC(C(=O)NCc3cnn(C)c3)CCC2=O)c1 (centres undefined)	none
Cc1n[nH]c(C)c1CCCCOc1ccccc1[N+](=O)[O-]	CHT inh -5.5 | CHT block conf 52% | HEK293 CHT ctr inactive
CC(C)(C)c1cc(C(=O)N/N=C/c2ccc(F)cc2)n(-c2ccccc2)n1	CHT inh -5.13 | CHT block conf 68.4% | HEK293 CHT ctr inactive
Cc1nc2ccccn2c1C(=O)N/N=C/c1ccccc1	none
Cc1nn(C(=O)CCC(=O)NCc2ccc(OC(C)C)cc2)c2ccccc12	none
O=C(CC(CC(=O)c1ccc(Cl)cc1)c1ccccc1C(=O)O)c1ccc(Cl)cc1	CHT inh -5.8 | CHT block conf 40% | HEK293 CHT ctr inactive
CNCc1c(OCc2ccc(F)cc2)ccc2ccccc12	CHT inh -7.9 | CHT block conf 41% | HEK293 CHT ctr -13
CC1CCN(CC(=O)Nc2cccc([N+](=O)[O-])c2)CC1	ANO1 block 25
COc1ccc(-c2csc3ncnc(NCCCO)c23)cc1	CHT inh -5.8 | CHT block conf 59% | HEK293 CHT ctr inactive
CCN(CCn1cccn1)C(=O)c1cc(COc2c(F)cccc2F)on1	CHT inh -5.5 | CHT block conf inactive | HEK293 CHT ctr inactive
CCN(CC)CCCC(C)NC(=O)c1c(NC(=O)c2ccccc2)sc2c1CCCC2 (centres undefined)	CHT inh -7.6 | CHT block conf 39% | HEK293 CHT ctr inactive
CC(C)CCn1c(CN2CCOCC2)nc2c1c(=O)n(C)c(=O)n2C	none
CCN(C(=O)CSc1nnc(-c2cccs2)o1)C1CCS(=O)(=O)C1 (centres undefined)	none
CSCCC(NC(=O)c1ccccc1)C(=O)Nc1ccc(C)cc1 (centres undefined)	CHT inh -7.49 | CHT block conf 70.0% | HEK293 CHT ctr inactive
O=S(=O)(Nc1ccc(OC(F)F)cc1)c1ccc(-c2ccon2)s1	none
COCCn1c(SCC(=O)Nc2ccccc2C(F)(F)F)nc2ccccc2c1=O	CHT inh -5.32 | CHT block conf inactive | HEK293 CHT ctr inactive
